Assay results taken from the supplement of paper PMC10849652.
About 7,900 targets were measured; listed, in parts, are those with a hit and a random draw of the rest. About 0.6% of all pairs of compound and target were hits.

Experiments:
Test in all cases: log2 fold change, soluble protein after heating vs DMSO (PISA); higher = thermal stabilisation; K562 cells, 10 uM, 30 min; active = over 0.2 and 3.5 SD of the protein, either way, in both replicates (recomputed)
[1] = compound: CC1=C(C=C(C=C1)NC(=O)C2=CC(=CC=C2)C(C)(C)C#N)NC3=CC4=C(C=C3)N=CN(C4=O)C
Outline: (§1)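 For each measurement, 10 μM compound was applied for 30 min to K562 cells at 2×10^6 cells/mL. Aliquots were heated for 3 min across 48°C-58°C, pooled, and extracted in PBS with 0.5% NP-40 at 4°C; the supernatant after 21,000xg for 90 min was soluble protein. This was quantified by TMTpro 16plex LC-MS/MS with channel sums equalised, and thermal stability was reported relative to control samples from duplicates, on a log2 fold-change scale.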

[2] = compound: CC1=C(C=C(C=C1)NC(=O)C2=CC(=CC=C2)N(C)C)NC(=O)C3=CC=C(C=C3)O
Outline: as §1

[3] = compound: CC1=CC=C(C=C1)SC2=C3C=C(SC3=CN=C2)C(=O)N
Outline: as §1

[4] = compound: CC1=NC(=CC=C1)C2=C(N=C(N2)C(C)(C)C)C3=CC4=NC=CN=C4C=C3
Outline: as §1

Nexturastat A = compound: CCCCN(Cc1ccc(C(=O)NO)cc1)C(=O)Nc1ccccc1 [Nexturastat A]
Outline: as §1

vemurafenib = compound: CCCS(=O)(=O)Nc1ccc(F)c(C(=O)c2c[nH]c3ncc(-c4ccc(Cl)cc4)cc23)c1F [vemurafenib]
Outline: as §1

[5] = compound: CCCS(=O)(=O)Nc1ccc(F)c(C(=O)c2c[nH]c3ncc(Cl)cc23)c1F
Outline: as §1

[6] = compound: CCCc1cc(C)[nH]c(=O)c1CNC(=O)c1cc(-c2ccnc(N3CCN(C)CC3)c2)cc2c1cnn2C(C)C
Outline: as §1

givinostat = compound: CCN(CC)Cc1ccc2cc(COC(=O)Nc3ccc(C(=O)NO)cc3)ccc2c1 [givinostat]
Outline: as §1

barasertib = compound: CCN(CCCOc1ccc2c(Nc3cc(CC(=O)Nc4cccc(F)c4)[nH]n3)ncnc2c1)CCOP(=O)(O)O [barasertib]
Outline: as §1

Measured: log2 fold change

CUX1 isoform 3 (UniProt P39880)
inactive: [1] -0.039 | [2] 0.016 | [3] 0 | [4] -0.001 | Nexturastat A -0.013 | vemurafenib 0.043 | [5] 0.025 | [6] 0.065 | givinostat 0.002 | barasertib 0.013

DDX5 (UniProt P17844)
inactive: [1] 0.136 | [2] -0.131 | [3] 0.036 | [4] 0.112 | Nexturastat A 0.033 | vemurafenib 0.142 | [5] 0.174 | [6] 0.036 | givinostat 0.178 | barasertib 0.122

EXOC2 (UniProt Q96KP1)
Sequence of UniProt Q96KP1 (Q96KP1 whole entry, looked up): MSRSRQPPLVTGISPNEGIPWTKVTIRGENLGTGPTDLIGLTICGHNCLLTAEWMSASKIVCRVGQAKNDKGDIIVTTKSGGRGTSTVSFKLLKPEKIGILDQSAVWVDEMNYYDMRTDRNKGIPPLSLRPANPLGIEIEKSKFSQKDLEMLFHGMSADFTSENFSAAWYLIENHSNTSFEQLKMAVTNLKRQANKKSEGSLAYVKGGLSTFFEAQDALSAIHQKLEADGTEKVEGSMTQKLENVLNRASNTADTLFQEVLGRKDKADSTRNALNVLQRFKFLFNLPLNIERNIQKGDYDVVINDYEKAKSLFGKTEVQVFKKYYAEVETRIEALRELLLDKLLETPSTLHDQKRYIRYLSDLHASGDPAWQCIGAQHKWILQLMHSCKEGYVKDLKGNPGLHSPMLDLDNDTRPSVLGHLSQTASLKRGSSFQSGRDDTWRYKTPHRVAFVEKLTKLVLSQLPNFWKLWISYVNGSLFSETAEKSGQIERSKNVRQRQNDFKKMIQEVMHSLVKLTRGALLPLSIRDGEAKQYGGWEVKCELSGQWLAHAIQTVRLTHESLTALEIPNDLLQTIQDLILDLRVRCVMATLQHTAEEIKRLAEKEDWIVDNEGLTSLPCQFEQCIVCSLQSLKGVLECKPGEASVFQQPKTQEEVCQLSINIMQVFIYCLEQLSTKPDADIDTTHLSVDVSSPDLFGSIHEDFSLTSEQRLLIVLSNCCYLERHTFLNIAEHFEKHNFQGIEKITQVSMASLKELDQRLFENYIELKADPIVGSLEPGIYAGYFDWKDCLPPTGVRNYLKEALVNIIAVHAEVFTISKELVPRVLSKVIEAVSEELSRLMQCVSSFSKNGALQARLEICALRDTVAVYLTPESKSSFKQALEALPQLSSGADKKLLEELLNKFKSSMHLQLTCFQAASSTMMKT
inactive: [1] -0.03 | [2] -0.017 | [3] 0.051 | [4] 0.027 | Nexturastat A 0.058 | vemurafenib 0.041 | [5] 0.062 | [6] 0.037 | givinostat 0.177 | barasertib 0.056

DOHH (UniProt Q9BU89)
Sequence of UniProt Q9BU89 (Q9BU89 whole entry, looked up): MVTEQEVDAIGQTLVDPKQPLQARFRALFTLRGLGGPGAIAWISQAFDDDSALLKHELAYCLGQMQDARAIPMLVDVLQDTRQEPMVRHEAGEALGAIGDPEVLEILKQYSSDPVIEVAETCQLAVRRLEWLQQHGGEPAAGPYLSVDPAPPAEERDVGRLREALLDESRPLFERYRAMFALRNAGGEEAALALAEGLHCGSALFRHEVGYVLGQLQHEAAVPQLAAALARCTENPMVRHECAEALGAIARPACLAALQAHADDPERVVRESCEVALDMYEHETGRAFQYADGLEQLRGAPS
inactive: [1] 0.083 | [2] -0.069 | [3] 0.084 | [4] -0.091 | Nexturastat A -0.144 | vemurafenib 0.001 | [5] -0.059 | [6] -0.063 | givinostat -0.068 | barasertib -0.274

DNAJC19 (UniProt Q96DA6)
inactive: [1] -0.02 | [2] 0.001 | [3] 0.043 | [4] 0.069 | Nexturastat A -0.121 | vemurafenib 0.003 | [5] 0.035 | [6] -0.013 | givinostat 0.005 | barasertib 0.007

FAM117A (UniProt Q9C073)
inactive: [1] 0.036 | [2] 0.013 | [3] -0.007 | [4] -0.034 | Nexturastat A 0.004 | vemurafenib -0.023 | [5] -0.004 | [6] -0.001 | givinostat 0.109 | barasertib 0.053

DUS2 (UniProt Q9NX74)
inactive: [1] -0.028 | [2] -0.022 | [3] -0.022 | [4] 0.04 | Nexturastat A -0.015 | vemurafenib -0.004 | [5] 0.099 | [6] 0.039 | givinostat 0.062 | barasertib -0.062

DYNC1LI2 (UniProt O43237)
Sequence of UniProt O43237 (O43237 whole entry, looked up): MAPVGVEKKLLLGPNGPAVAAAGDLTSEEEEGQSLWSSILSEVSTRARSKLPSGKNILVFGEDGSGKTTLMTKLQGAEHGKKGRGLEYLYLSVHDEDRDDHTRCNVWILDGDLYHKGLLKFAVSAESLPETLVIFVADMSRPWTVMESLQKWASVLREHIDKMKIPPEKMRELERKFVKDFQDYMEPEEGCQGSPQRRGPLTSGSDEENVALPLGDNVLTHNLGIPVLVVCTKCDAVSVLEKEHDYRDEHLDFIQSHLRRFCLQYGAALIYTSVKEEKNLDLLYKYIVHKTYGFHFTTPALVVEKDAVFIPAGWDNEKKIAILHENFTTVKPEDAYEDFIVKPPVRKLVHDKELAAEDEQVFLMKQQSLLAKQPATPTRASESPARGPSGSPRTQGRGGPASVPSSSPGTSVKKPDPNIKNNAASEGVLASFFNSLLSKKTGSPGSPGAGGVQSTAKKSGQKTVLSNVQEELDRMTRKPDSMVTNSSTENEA
inactive: [1] 0.013 | [2] -0.093 | [3] -0.049 | [4] -0.193 | vemurafenib 0.001 | [5] -0.027 | [6] 0.076 | givinostat 0.017 | barasertib 0.05
active: Nexturastat A 0.646

DBNL isoform 3 (UniProt Q9UJU6)
inactive: [1] -0.051 | [2] -0.019 | [3] 0.011 | [4] 0.113 | Nexturastat A -0.082 | vemurafenib 0.07 | [5] 0.1 | [6] -0.006 | givinostat 0.036 | barasertib 0.045

DNAH5 (UniProt Q8TE73)
active: [3] 0.431
inactive: [1] -0.047 | [2] 0 | [4] -0.036 | Nexturastat A -0.021 | vemurafenib -0.077 | [5] 0.014 | [6] -0.044 | givinostat 0.012 | barasertib 0.03

FADS1, A0A0A0MR51
active: givinostat -0.274
inactive: [1] 0.09 | [2] -0.019 | [3] 0.008 | [4] 0.069 | Nexturastat A -0.006 | vemurafenib -0.002 | [5] 0.021 | [6] -0.034 | barasertib 0.031

DAG1 (UniProt Q14118)
Sequence of UniProt Q14118 (Q14118 whole entry, looked up): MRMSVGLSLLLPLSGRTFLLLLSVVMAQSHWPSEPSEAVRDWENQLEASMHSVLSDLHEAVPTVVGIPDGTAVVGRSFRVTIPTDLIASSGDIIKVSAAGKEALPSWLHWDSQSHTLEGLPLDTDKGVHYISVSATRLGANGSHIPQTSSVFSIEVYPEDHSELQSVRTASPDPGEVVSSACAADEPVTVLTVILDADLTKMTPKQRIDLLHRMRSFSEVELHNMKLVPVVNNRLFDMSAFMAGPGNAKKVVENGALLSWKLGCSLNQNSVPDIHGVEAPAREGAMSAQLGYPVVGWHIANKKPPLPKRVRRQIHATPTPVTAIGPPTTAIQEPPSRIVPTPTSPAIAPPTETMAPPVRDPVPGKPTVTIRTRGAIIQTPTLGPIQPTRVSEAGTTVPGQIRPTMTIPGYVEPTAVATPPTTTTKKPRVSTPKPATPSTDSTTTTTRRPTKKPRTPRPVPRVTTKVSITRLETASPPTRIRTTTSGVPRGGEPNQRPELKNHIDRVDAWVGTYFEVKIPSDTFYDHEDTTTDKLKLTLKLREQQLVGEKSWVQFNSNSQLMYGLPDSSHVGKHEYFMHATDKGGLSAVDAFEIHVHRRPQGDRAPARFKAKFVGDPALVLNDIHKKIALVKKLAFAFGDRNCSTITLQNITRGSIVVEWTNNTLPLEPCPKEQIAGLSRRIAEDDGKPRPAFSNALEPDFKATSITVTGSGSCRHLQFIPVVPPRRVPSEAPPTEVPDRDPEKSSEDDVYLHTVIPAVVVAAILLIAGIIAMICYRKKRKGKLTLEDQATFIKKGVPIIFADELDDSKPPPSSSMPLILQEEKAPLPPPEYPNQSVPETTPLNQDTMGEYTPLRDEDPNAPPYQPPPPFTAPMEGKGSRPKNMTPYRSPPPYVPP
inactive: [1] -0.053 | [2] -0.019 | [3] -0.013 | [4] 0.001 | Nexturastat A -0.005 | vemurafenib 0.005 | [5] -0.06 | [6] -0.028 | givinostat 0.019 | barasertib 0.011

DIAPH1 (UniProt O60610)
inactive: [1] 0.018 | [2] -0.05 | [3] 0.025 | [4] -0.049 | Nexturastat A 0.19 | vemurafenib 0.041 | [5] 0.062 | [6] 0.08 | givinostat 0.051 | barasertib 0.077

DIP2A (UniProt Q14689)
inactive: [1] 0.032 | [2] -0.013 | [3] -0.007 | [4] 0.07 | Nexturastat A -0.119 | vemurafenib 0.05 | [5] -0.009 | [6] 0.336 | givinostat -0.05 | barasertib 0.118

ECPAS (UniProt Q5VYK3)
inactive: [1] 0.008 | [2] -0.06 | [3] 0.016 | [4] 0.02 | Nexturastat A 0.049 | vemurafenib 0.084 | [5] 0.059 | [6] 0.051 | givinostat 0.118 | barasertib 0.037

EDEM2 (UniProt Q9BV94)
inactive: [1] -0.064 | [2] -0.001 | [3] -0.084 | [4] -0.204 | Nexturastat A 0.036 | vemurafenib -0.032 | [5] -0.149 | [6] 0.095 | givinostat 0.013 | barasertib 0.21

EXTL2 (UniProt Q9UBQ6)
Sequence of UniProt Q9UBQ6 (Q9UBQ6 whole entry, looked up): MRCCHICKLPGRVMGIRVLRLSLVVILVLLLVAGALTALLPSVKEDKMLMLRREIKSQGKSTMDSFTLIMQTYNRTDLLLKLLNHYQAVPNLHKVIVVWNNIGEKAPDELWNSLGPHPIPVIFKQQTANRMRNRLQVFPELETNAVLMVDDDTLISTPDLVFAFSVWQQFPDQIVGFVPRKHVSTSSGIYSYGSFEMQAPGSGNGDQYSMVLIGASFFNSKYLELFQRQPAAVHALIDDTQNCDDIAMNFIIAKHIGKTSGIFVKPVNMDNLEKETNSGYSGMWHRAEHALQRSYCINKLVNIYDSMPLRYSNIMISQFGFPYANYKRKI
inactive: [1] 0.072 | [2] -0.003 | [3] -0.017 | [4] -0.003 | Nexturastat A -0.163 | vemurafenib -0.002 | [5] -0.031 | [6] -0.043 | givinostat -0.039 | barasertib -0.053

DHFR (UniProt P00374)
inactive: [1] -0.069 | [2] 0.003 | [3] -0.086 | [4] -0.074 | Nexturastat A 0.232 | vemurafenib 0.044 | [5] 0.001 | [6] 0.17 | givinostat 0.162 | barasertib 0.068

DCAF13 (UniProt Q9NV06)
Sequence of UniProt Q9NV06 (Q9NV06 whole entry, looked up): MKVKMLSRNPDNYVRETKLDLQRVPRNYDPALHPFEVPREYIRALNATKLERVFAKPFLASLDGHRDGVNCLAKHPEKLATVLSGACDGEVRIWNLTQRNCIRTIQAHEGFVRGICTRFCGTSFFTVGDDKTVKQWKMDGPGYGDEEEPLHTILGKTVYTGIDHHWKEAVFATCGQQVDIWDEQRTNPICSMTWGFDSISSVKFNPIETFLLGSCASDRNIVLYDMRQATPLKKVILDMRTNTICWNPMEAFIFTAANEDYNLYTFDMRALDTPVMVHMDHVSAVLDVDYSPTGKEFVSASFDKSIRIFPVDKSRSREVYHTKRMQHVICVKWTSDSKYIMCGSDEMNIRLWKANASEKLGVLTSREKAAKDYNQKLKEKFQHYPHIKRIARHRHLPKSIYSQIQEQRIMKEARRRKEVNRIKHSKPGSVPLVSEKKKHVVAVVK
inactive: [1] -0.038 | [2] 0.007 | [3] -0.123 | [4] -0.067 | Nexturastat A 0.205 | vemurafenib -0.117 | [5] -0.062 | [6] 0.089 | givinostat 0.017 | barasertib -0.084

EEF1B2 (UniProt P24534)
Sequence of UniProt P24534 (P24534 whole entry, looked up): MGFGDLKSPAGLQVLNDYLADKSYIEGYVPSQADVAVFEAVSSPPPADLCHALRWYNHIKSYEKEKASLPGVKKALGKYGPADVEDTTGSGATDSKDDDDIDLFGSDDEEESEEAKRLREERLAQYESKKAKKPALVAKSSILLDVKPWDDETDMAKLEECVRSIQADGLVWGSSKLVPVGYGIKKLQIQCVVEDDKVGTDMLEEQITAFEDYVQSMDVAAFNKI
inactive: [1] 0.024 | [2] -0.025 | [3] -0.007 | [4] 0.031 | Nexturastat A 0.031 | vemurafenib 0.024 | [5] 0.02 | [6] -0.009 | givinostat 0.023 | barasertib 0.055

DNTTIP2 (UniProt Q5QJE6)
inactive: [1] 0.033 | [2] 0.028 | [3] -0.087 | [4] -0.061 | Nexturastat A 0.151 | vemurafenib -0.015 | [5] -0.064 | [6] -0.1 | givinostat 0.057 | barasertib -0.062

DCP2 (UniProt Q8IU60)
inactive: [1] -0.134 | [2] -0.006 | [3] 0.016 | [4] -0.089 | Nexturastat A 0.174 | vemurafenib 0.064 | [5] 0.055

DDX39A (UniProt O00148)
inactive: [1] -0.018 | [2] -0.016 | [3] 0.02 | [4] 0.027 | Nexturastat A 0.015 | vemurafenib 0.004 | [5] 0.017 | [6] 0.074 | givinostat 0.076 | barasertib 0.035

DNM2 (UniProt P50570)
Sequence of UniProt P50570 (P50570 whole entry, looked up): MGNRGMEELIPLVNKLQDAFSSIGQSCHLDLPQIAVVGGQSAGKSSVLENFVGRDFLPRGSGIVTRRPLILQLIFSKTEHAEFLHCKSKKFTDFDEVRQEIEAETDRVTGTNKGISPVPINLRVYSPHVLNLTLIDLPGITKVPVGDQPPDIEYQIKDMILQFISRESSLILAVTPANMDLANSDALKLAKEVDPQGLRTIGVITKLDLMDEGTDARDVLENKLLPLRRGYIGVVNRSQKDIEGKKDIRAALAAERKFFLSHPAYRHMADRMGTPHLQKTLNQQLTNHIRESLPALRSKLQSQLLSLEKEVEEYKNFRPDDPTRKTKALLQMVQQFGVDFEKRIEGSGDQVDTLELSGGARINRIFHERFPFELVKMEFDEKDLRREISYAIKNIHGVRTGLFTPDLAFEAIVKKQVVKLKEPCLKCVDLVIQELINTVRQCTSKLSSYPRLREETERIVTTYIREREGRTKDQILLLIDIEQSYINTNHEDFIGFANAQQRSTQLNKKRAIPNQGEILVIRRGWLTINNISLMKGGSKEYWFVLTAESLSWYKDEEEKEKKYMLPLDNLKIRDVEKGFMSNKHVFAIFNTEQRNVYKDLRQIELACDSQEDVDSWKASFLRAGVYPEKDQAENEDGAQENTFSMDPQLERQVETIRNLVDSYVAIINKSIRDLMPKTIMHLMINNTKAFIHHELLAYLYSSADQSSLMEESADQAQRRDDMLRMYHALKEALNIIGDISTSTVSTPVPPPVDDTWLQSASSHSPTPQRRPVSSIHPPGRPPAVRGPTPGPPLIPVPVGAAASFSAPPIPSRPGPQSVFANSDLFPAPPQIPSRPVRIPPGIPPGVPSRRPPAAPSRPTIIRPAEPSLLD
inactive: [1] -0.016 | [2] -0.043 | [3] 0.009 | [4] 0.024 | Nexturastat A -0.057 | vemurafenib 0.016 | [5] 0.033 | [6] -0.007 | givinostat 0.036 | barasertib 0.054

EFCAB14 (UniProt O75071)
Sequence of UniProt O75071 (O75071 whole entry, looked up): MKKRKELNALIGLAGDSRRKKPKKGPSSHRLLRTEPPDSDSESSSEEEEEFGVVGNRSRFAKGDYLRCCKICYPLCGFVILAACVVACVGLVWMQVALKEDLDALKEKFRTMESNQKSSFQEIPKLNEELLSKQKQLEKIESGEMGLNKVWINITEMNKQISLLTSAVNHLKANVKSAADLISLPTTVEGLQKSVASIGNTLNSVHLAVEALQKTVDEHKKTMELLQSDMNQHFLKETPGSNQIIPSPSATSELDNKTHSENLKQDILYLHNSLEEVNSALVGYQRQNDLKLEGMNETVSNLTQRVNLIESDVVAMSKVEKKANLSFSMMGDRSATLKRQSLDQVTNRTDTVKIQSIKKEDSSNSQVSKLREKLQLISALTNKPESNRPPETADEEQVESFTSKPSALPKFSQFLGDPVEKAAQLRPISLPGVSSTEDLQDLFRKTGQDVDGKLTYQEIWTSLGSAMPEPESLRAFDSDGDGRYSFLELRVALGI
inactive: [1] -0.034 | [2] 0.061 | [3] 0.022 | [4] -0.011 | Nexturastat A -0.032 | vemurafenib -0.049 | [5] 0.012 | [6] 0.023 | givinostat 0.054 | barasertib -0.01

CTSL (UniProt P07711)
inactive: [1] -0.083 | [2] 0.014 | [3] -0.049 | [4] 0.013 | Nexturastat A 0.085 | vemurafenib -0.023 | [5] -0.05 | [6] 0.033 | givinostat 0.121 | barasertib 0.092

DNAH11 (UniProt Q96DT5)
inactive: [1] -0.109 | [2] 0.064 | [3] -0.13 | [4] 0.044 | Nexturastat A -0.007 | vemurafenib 0.199 | [5] -0.15 | [6] 0.17 | givinostat 0.111 | barasertib -0.051

CYP51A1 (UniProt Q16850)
inactive: [1] 0.063 | [2] -0.036 | [3] -0.098 | [4] -0.133 | Nexturastat A 0.024 | vemurafenib 0.029 | [5] -0.015 | [6] 0.07 | givinostat 0.007 | barasertib 0.01

EXOSC10 (UniProt Q01780)
inactive: [1] -0.537 | [2] 0.061 | [3] -0.07 | [4] -0.123 | vemurafenib -0.221 | [5] -0.18 | [6] -0.168 | givinostat 0.147 | barasertib 0.036
active: Nexturastat A 0.762

EDC3 (UniProt Q96F86)
inactive: [1] -0.046 | [2] 0.085 | [3] 0.021 | [4] 0.037 | Nexturastat A 0.088 | vemurafenib 0.046 | [5] 0.008 | [6] 0.1 | givinostat 0.049 | barasertib 0.055
